Assay results taken from PubChem BioAssay AID926 (National Center for Advancing Translational Sciences (NCATS), 2007).
About 350 (0.48%) of roughly 73,000 compounds were called active. Another 17% or so got no clear call; they are omitted. The call rests on the fitted dose curve; in most records, active means well fitted activation curve with a large enough effect in the main read-out, with a control signal flat (not every such curve was filed as active); inconclusive means small, poorly fitted or top-dose-only effect, or a change in a side signal; inactive means no such curve, though single readings can be large or run the other way; reference of the percent scale not stated here. The entries come from a sample that favours actives as a whole.

Assays:
[1] = qHTS Assay for Agonists of the Thyroid Stimulating Hormone Receptor; settings: HEK293-CNG-TSHR cells, membrane potential dye, cAMP; measured here: parental cells max response
Procedure, shortened: (§1)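 HEK 293 cells stably expressing TSHR and a cAMP-gated CNG channel; parental CNG-only cells as counterscreen. Cells preloaded 60 min with membrane potential dye plus 100 uM RO 20-1724, then compound 30 min; fluorescence read at 590 nm.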

[2] = target: Thyrotropin receptor (Homo sapiens) (UniProt P16473); assay: as above; settings: HEK293-CNG-TSHR cells (CNG channel as cAMP sensor), membrane potential dye, cAMP; series mostly up to 57.1 µM
Procedure, shortened: as §1
Potency means the concentration at half of the fitted maximal effect.

Sequence of Thyrotropin receptor (Homo sapiens) (P16473 whole entry, looked up): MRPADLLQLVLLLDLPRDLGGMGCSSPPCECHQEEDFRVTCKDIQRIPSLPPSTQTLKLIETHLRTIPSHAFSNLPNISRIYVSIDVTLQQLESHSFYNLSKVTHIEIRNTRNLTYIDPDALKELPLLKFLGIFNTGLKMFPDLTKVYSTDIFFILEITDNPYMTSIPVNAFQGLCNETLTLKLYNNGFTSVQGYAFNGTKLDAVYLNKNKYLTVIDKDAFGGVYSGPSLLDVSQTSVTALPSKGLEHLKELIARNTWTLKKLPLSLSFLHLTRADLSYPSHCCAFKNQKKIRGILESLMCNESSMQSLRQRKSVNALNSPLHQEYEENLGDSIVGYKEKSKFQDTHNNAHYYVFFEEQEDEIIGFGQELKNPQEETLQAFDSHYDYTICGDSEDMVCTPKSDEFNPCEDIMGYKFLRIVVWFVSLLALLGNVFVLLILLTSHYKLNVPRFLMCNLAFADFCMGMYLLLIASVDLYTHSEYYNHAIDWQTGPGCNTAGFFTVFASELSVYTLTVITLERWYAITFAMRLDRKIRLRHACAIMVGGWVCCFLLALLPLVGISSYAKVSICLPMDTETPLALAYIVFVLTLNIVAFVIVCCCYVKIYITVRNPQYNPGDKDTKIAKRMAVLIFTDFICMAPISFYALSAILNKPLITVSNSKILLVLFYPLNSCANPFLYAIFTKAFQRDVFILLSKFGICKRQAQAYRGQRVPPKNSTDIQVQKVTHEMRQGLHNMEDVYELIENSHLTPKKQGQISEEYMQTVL

Structure (SMILES) | activation [1] [%] | Potency [2] | activation [2]
CC(=O)N1[C@H](C)C=C[C@]1(Cc1ccccc1)C(=O)NCc1ccccn1 | 7.85 | inactive | 
O=C(CCn1c(=O)oc2ccccc21)Nc1ccon1 | 5.04 | inactive | 
CCNC(=S)NCC | -3.45 | inactive | 
O=C(CCCn1c(=O)oc2ccccc21)Nc1cccnc1 | -4.73 | inactive | 
c1nc(COc2nsnc2N2CCOCC2)cs1 | -7.01 | inactive | 
CCC(C)n1[nH]c(=O)c2c(C)cc(C)nc21 (stereo not drawn) | 14.5 | inactive | 
COC(=O)c1ccc(/C=N\n2c(C)nnc2C)cc1 | 10.1 | inactive | 
CC(=O)Nc1cc2ccc(OC(C)=O)cc2oc1=O | -10.5 | inactive | 
Cc1ccc(C(=O)N2CCN(C3CCCCC3)CC2)s1 | -11.9 | inactive | 
CN1CCCc2cc(C#N)c(=O)[nH]c21 | 7.1 |  | 4.78% [at 11.4 µM] (inactive)
c1ccc(COc2nsnc2N2CCOCC2)cc1 | 27.1 | 31.6 µM (active) | 
C[C@@H](c1ccccc1)N1C(=O)[C@H]2[C@H]3[C@H](O)[C@H](O)C/C(=N/OC[C@@H](O)COCc4ccco4)[C@@H]3CC[C@@H]2C1=O | 5.7 |  | -3.6% [at 11.4 µM] (inactive)
BrC1C(Br)C(Br)C(Br)C(Br)C1Br (stereo not drawn) | 2.31 | inactive | 
COc1ccc(-c2cc(C(=O)NC(C(=O)O)C(C)C)c(C)o2)cc1OC (stereo not drawn) | 6.63 | inactive | 
COc1ccc(COC(=O)N/N=C2/C[C@@H](O)[C@@H](O)[C@@H]3[C@@H]4C(=O)N([C@@H](C)c5ccccc5)C(=O)[C@H]4CC[C@@H]23)cc1 | -0.62 |  | 0.427% [at 11.4 µM] (inactive)
CCOC(=O)[C@]1(C(/C=C/c2ccco2)NC(=O)OC)CCCC1=O (stereo partly drawn) | 0.322 |  | 14% [at 11.4 µM] (inactive)
Cc1cc2nc3c(=O)[nH]c(=O)nc-3n(C[C@H](O)[C@H](O)[C@H](O)CO)c2cc1C | 35.7 | inactive | 

Structure (SMILES) | activation [1] [%] | Potency [2] | activation [2]
O=C1OCCC=C1[C@@H](O)CCc1ccccc1 | -4.2 |  | 5.01% [at 11.4 µM] (inactive)
Nc1ccccc1N | -14.7 | inactive | 
O=P(c1cccs1)(c1cccs1)c1cccs1 | 29 | 0.631 µM (active) | 
CCOC(=O)CSc1nnc(-c2ccncc2)o1 | -3.39 | inactive | 
C=C(C)COc1ccc(-c2n[nH]c(C)c2-c2ccccc2)c(O)c1 | 17.3 | inactive | 
CCc1ccccc1NC(=O)c1cccs1 | -1.56 | inactive | 
COCCCNC(=O)COc1cc(C)c(Cl)c(C)c1 | 3.68 | inactive | 
CC1CCN(C(=O)CSc2ccc3nnc(-c4cccc(F)c4)n3n2)CC1 | 0.67 | inactive | 
COc1ncc2nc(-c3ccc(Cl)cc3)c(=O)n(C)c2n1 | 6.5 | inactive | 
CCOc1ccccc1C1NC(=O)NC(C)=C1C(=O)OCc1ccco1 (stereo not drawn) | 0.325 | inactive | 
COc1ccc2c(c1)C=CC1(O2)N(CCO)c2ccccc2C1(C)C (stereo not drawn) | 16.4 | 15.8 µM (active) | 
CO/N=C\[C@@H](C)[C@H](OCc1ccccc1)C(C)C | -0.643 |  | 16.8% [at 11.4 µM] (inactive)
COc1cccc([C@H]2Oc3ccc(OC)cc3/C(=N\OCC[C@@H]3C=C[C@H](OC(C)=O)[C@H](COC(C)=O)O3)[C@@H]2O)c1 | 1.81 |  | 9.23% [at 11.4 µM] (inactive)
Cc1ccc(C(=O)CS(C)(=O)=O)cc1 | 1.73 | inactive | 
CCCC(Cl)CCCC(Cl)CCC(Cl)CCC(Cl)CCC(Cl)CCCC(Cl)CCC (stereo not drawn) | 3.46 | inactive | 
CC(C)(C)c1ccc(C(=O)NCCC(=O)NCc2ccco2)cc1 | -0.34 | inactive | 
CCc1cc(=O)oc2cc(C)cc(OC(C)C(=O)O)c12 (stereo not drawn) | 10.3 | inactive | 
